# Assay results reported in PubChem BioAssay.
# For some of these results: Potency and affinity values are given separately. Active and inactive are the calls of the source.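 The calls were made as follows, unless noted: active = compound raising the membrane signal above positive-control mean plus 3 SD in both repeats, and a primary screen hit; inactive = the rest.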
# Columns and labels:
# [1] = system: TRPC4 beta (transient receptor potential cation channel C4), mouse; experiment: TRPC4 cation channel opening, retest – cell-based, Fluo4 calcium, HEK293 TRPC4beta/mu-opioid, duplicates, 10 µM, confirmation (AID 2426;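 active = fluorescence ratio normalized to control raised more than 50% in primary screen plus both repeat runs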); conditions: Fluo4 calcium fluorescence, at 10 µM; hits give high values
# [2] = system: transient receptor potential cation channel C4 beta (TRPC4), mouse; experiment: TRPC4 cation channel opening, second retest – cell-based, second round, Fluo4, HEK293 TRPC4beta/mu-opioid, 1 µM, confirmation (AID 2461;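 active = primary screen active and over 50% activation in each of two duplicate runs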); conditions: Fluo4 calcium fluorescence, at 1 µM; hits give high values
# [3] = system: TRPC4 (transient receptor potential cation channel C4 beta), mouse; experiment: potentiation of DAMGO EC20 TRPC4 response – cell-based, second round, Fluo-4, HEK293 TRPC4beta/mu-opioid, 1 µM, confirmation (AID 2554;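 active = primary screen hit whose fluorescence ratio, in both repeats, exceeds the weak agonist control mean by 3 SD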); conditions: DAMGO EC20, Fluo-4 calcium flux, at 1 µM; hits give high values
# [4] = system: TRPC4 beta (transient receptor potential cation channel C4), mouse; experiment: potentiation of DAMGO EC20 TRPC4 response – cell-based, Fluo-4, HEK293 TRPC4beta/mu-opioid, confirmation (AID 2555;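 active = primary screen hit whose calcium fluorescence ratio, in both repeats, exceeds the weak agonist control mean by 3 SD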); conditions: DAMGO EC20, Fluo-4 calcium flux, at 10 µM; hits give high values
# [5] = target: Short transient receptor potential channel 4 (Mus musculus) (UniProt Q9QUQ5); experiment: blockers of DAMGO-evoked TRPC4 calcium flux – cell-based, Fluo4, HEK293 TRPC4beta/mu-opioid, confirmation (AID 2636;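 active = calcium signal cut by more than 3 SD below the full-agonist control yet still positive, in both repeats and the earlier primary screen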); conditions: at 10 µM; hits give high values
# [6] = target: Short transient receptor potential channel 4 (Mus musculus) (UniProt Q9QUQ5); experiment: blockers of DAMGO-evoked TRPC4 calcium flux – cell-based, second round, Fluo4, HEK293 TRPC4beta/mu-opioid, 1 µM, confirmation (AID 2637;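 active = calcium signal ratio cut to more than 3 SD under the fully stimulated control mean yet still positive, in both repeats and the primary screen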); conditions: at 1 µM; hits give high values
# [7] = target: Short transient receptor potential channel 4 (Mus musculus) (UniProt Q9QUQ5); experiment: calcium entry via TRPC4 opening agents – cell-based, HEK293 TRPC4/mu-opioid, Fluo-4 calcium, dose response (AID 434937;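 active = primary screen activator hit with a dose response curve and TRPC4 channel activation at any tested dose; inactive = no activation, no dose response, or not a primary hit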)
# [8] = target: Short transient receptor potential channel 4 (Mus musculus) (UniProt Q9QUQ5); experiment: potentiation of DAMGO-evoked TRPC4 calcium signal – cell-based, HEK293 TRPC4/mu-opioid, Fluo-4 calcium, EC20 DAMGO, dose response (AID 434941;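 active = earlier screen potentiator hit that boosts the TRPC4 ion channel at some dose, with a dose response; inactive = no potentiation, no dose response, or not a prior hit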;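 also: calcium entry triggered by an EC20 dose of DAMGO at the co-expressed mu-opioid receptor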)
# [9] = target: Short transient receptor potential channel 4 (Mus musculus) (UniProt Q9QUQ5); experiment: block of DAMGO-driven TRPC4 calcium entry – cell-based, HEK293 TRPC4/mu-opioid, Fluo-4 calcium, dose response (AID 434942;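 active = primary screen inhibitor hit that blocks the TRPC4 channel at some tested dose, yielding a dose curve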)
# [10] = target: Short transient receptor potential channel 6 (Mus musculus) (UniProt Q61143); experiment: TRPC6 blockade by TRPC4 inhibitor hits – cell-based, HEK293, membrane potential dye, duplicate, selectivity assay for TRPC4 inhibitor project, confirmation (AID 434948;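 active = active in primary screen and both duplicates, each dropping signal beyond three positive-control SD with fluorescence still positive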); conditions: HEK293 TRPC6, membrane potential dye fluorescence, at 10 µM, stimulated with maximal-effect acetylcholine; hits give high values
# [11] = target: Short transient receptor potential channel 6 (Mus musculus) (UniProt Q61143); experiment: TRPC6 opening by TRPC4 activator hits – cell-based, HEK293, membrane potential dye, duplicate, selectivity assay for TRPC4 activator project, confirmation (AID 434950;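 active = membrane potential signal rise above negative control mean plus 3 SD in both duplicates, also active in the earlier TRPC4 screen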); conditions: HEK293 TRPC6, membrane potential fluorescence, at 10 µM; activation: hits give high values; outcome: activation
# [12] = target: Short transient receptor potential channel 6 (Mus musculus) (UniProt Q61143); experiment: positive modulators of mouse TRPC6 channel – HEK293 cells, membrane potential dye, duplicate, selectivity assay for TRPC4 potentiator project, confirmation (AID 434952); conditions: HEK293 TRPC6, membrane potential dye fluorescence, at 10 µM, maximal acetylcholine added after compound; hits give high values
# [13] = target: Short transient receptor potential channel 4 (Mus musculus) (UniProt Q9QUQ5); experiment: calcium flux activators in TRPC4/5HT1a cells, counter-screen for TRPC4 activator project, cell-based, second counter screen, HEK293 TRPC4/5HT1a, Fluo-4 (AID 434977;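 active = calcium signal rise above buffer-control mean plus 5 SD in both duplicates, and also a hit in the primary screen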); conditions: Fluo-4 calcium flux, at 10 µM; hits give high values
# [14] = serotonin-gated TRPC4 signal block – cell-based, second counter screen, HEK293 TRPC4/5HT1a, Fluo-4, counter-screen for TRPC4 inhibitor project, confirmation (AID 434978;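 active = primary screen active whose calcium signal fell more than 3 SD beyond the full-serotonin control mean in both duplicate plates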;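 as to outcome: serotonin given first at submaximal then at maximal dose after compound preincubation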); conditions: Fluo-4 calcium flux, at 10 µM, serotonin added to trigger calcium flux; hits give high values
# [15] = system: TRPC4 (mouse), co-expressed with 5HT1a in HEK293; experiment: enhancement of serotonin-evoked TRPC4 response – cell-based, second counter screen, HEK293 TRPC4/5HT1a, Fluo-4, counter-screen for TRPC4 potentiator project, confirmation (AID 434979;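 active = signal rise over 3 SD above mean of control wells given weak agonist, in both repeats and first screen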); conditions: Fluo-4 calcium flux, at 10 µM, serotonin added at its EC20 dose; hits give high values
# [16] = nonspecific calcium rise without TRPC4 – cell-based, HEK293 mu-opioid receptor line, counter-screen for TRPC4 activator project, confirmation (AID 449723;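 active = hit in primary screen, with calcium signal over 5 SD above buffer well mean in both duplicates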;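 also: counter screen cells carry the mu-opioid receptor alone and lack TRPC4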); conditions: HEK293 mu-opioid cells, Fluo-4 calcium fluorescence, at 10 µM; hits give high values
# [17] = nonspecific potentiation of DAMGO calcium response – cell-based, HEK293 mu-opioid receptor line, counter-screen for TRPC4 allosteric potentiator project, confirmation (AID 449724;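 active = calcium signal rise more than 3 SD above the low-dose agonist control mean, in both duplicate plates and the primary screen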); conditions: HEK293 mu-opioid receptor cells, Fluo-4 calcium flux, at 10 µM, compound added before EC20 DAMGO stimulus; hits give high values
# Short transient receptor potential channel 6 (Mus musculus), sequence (Q61143 whole entry, looked up): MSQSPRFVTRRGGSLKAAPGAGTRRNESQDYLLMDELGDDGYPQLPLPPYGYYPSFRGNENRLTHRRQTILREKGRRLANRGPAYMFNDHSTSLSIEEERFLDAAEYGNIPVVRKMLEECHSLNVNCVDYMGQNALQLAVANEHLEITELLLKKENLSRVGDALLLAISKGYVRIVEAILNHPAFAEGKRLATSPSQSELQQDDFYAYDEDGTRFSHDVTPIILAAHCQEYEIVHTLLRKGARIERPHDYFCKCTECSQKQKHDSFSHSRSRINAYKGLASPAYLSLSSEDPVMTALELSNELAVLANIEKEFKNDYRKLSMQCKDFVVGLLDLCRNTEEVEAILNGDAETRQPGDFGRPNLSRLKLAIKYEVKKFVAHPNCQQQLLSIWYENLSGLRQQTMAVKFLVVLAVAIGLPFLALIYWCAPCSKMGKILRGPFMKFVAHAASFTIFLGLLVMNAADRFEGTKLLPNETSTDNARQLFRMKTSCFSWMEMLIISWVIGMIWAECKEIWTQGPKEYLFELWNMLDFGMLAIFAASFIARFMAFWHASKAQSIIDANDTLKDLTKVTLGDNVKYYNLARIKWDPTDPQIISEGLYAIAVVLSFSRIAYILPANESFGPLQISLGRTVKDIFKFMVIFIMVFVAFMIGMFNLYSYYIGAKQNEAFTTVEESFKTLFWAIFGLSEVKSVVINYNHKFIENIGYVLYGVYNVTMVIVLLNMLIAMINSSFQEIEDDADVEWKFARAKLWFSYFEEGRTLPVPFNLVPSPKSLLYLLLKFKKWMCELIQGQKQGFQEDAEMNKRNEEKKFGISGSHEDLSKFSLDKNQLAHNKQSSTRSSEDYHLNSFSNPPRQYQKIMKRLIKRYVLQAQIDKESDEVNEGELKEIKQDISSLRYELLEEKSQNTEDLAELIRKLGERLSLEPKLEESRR
# Short transient receptor potential channel 4 (Mus musculus), sequence (Q9QUQ5 whole entry, looked up): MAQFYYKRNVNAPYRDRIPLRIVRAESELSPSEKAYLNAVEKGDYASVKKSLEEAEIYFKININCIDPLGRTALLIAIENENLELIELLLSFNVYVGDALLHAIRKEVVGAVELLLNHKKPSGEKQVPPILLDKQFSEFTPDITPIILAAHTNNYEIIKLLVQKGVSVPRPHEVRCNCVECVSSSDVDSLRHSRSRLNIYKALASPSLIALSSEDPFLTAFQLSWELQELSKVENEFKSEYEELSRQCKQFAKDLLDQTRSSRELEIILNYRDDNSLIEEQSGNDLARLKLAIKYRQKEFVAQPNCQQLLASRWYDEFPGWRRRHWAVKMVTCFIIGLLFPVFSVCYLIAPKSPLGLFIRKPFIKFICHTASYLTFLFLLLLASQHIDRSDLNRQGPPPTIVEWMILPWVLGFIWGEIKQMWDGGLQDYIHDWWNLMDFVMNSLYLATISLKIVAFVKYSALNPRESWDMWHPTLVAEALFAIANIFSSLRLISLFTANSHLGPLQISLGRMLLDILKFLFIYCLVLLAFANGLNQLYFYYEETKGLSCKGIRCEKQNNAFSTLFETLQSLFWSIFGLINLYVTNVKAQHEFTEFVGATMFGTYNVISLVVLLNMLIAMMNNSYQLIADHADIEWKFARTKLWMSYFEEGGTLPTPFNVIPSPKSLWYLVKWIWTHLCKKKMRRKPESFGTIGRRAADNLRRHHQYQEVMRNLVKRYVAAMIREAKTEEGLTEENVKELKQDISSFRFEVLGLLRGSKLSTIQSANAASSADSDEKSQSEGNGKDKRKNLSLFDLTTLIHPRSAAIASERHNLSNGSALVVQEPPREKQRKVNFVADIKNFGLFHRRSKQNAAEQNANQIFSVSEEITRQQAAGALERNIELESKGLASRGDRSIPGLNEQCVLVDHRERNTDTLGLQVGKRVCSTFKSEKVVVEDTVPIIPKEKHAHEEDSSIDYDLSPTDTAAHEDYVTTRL
smiles,measurement,setting,value
CCN(CC)c1ccc(/C=N/NC(=O)CNC(=O)c2ccccn2)cc1,outcome,[1],inactive
same,outcome,[2],inactive
same,outcome,[3],inactive
same,outcome,[4],inactive
same,outcome,[5],inactive
same,outcome,[6],inactive
same,outcome,[7],inactive
same,outcome,[8],inactive
same,outcome,[9],inactive
same,outcome,[10],inactive
same,outcome,[11],inactive
same,outcome,[12],inactive
same,outcome,[13],inactive
same,outcome,[14],inactive
same,outcome,[15],inactive
same,outcome,[16],inactive
same,outcome,[17],inactive
CCc1nc2ccccc2n1Cc1ccc(F)cc1,outcome,[1],inactive
same,outcome,[2],inactive
same,outcome,[3],inactive
same,outcome,[4],inactive
same,outcome,[5],inactive
same,outcome,[6],inactive
same,outcome,[7],inactive
same,outcome,[8],inactive
same,outcome,[9],inactive
same,outcome,[10],inactive
same,outcome,[11],inactive
same,outcome,[12],inactive
same,outcome,[13],inactive
same,outcome,[14],inactive
same,outcome,[15],inactive
same,outcome,[16],inactive
same,outcome,[17],inactive
O=C(O)CCC(=O)N1CCN(c2nc3ccccc3s2)CC1,outcome,[1],inactive
same,outcome,[2],inactive
same,outcome,[3],inactive
same,potentiation,[4],11% (active)
same,outcome,[5],inactive
same,outcome,[6],inactive
same,outcome,[7],inactive
same,outcome,[8],inactive
same,outcome,[9],inactive
same,outcome,[10],inactive
same,outcome,[11],inactive
same,outcome,[12],inactive
same,outcome,[13],inactive
same,outcome,[14],inactive
same,potentiation,[15],21.2% (active)
same,outcome,[16],inactive
same,outcome,[17],inactive
Cc1ccc(NS(=O)(=O)c2cc(N)ccc2Cl)c(C)c1,outcome,[1],inactive
same,outcome,[2],inactive
same,outcome,[3],inactive
same,outcome,[4],inactive
same,outcome,[5],inactive
same,outcome,[6],inactive
same,outcome,[7],inactive
same,outcome,[8],inactive
same,outcome,[9],inactive
same,outcome,[10],inactive
same,outcome,[11],inactive
same,outcome,[12],inactive
same,outcome,[13],inactive
same,outcome,[14],inactive
same,outcome,[15],inactive
same,outcome,[16],inactive
same,outcome,[17],inactive
Cc1ccc(Oc2ccccc2NC(=O)CSCC(=O)Nc2cc(C)on2)cc1,outcome,[1],inactive
same,outcome,[2],inactive
same,outcome,[3],inactive
same,outcome,[4],inactive
same,inhibition,[5],62% (active)
same,outcome,[6],inactive
same,outcome,[7],inactive
same,outcome,[8],inactive
same,outcome,[9],inactive
same,outcome,[10],inactive
same,outcome,[11],inactive
same,outcome,[12],inactive
same,outcome,[13],inactive
same,inhibition,[14],35.3% (active)
same,outcome,[15],inactive
same,outcome,[16],inactive
same,outcome,[17],inactive
Fc1ccc2c(c1)C(c1ccncc1)=NNC(c1ccc(Cl)cc1)=N2,outcome,[1],inactive
same,outcome,[2],inactive
same,outcome,[3],inactive
same,outcome,[4],inactive
same,outcome,[5],inactive
same,outcome,[6],inactive
same,outcome,[7],inactive
same,outcome,[8],inactive
same,outcome,[9],inactive
same,outcome,[10],inactive
same,outcome,[11],inactive
same,outcome,[12],inactive
same,outcome,[13],inactive
same,outcome,[14],inactive
same,outcome,[15],inactive
same,outcome,[16],inactive
same,outcome,[17],inactive
CCCN1Cc2cccc(C(=O)N3CCN(c4cc(Cl)ccc4C)CC3)c2C1=O,outcome,[1],inactive
same,outcome,[2],inactive
same,outcome,[3],inactive
same,potentiation,[4],81% (active)
same,outcome,[5],inactive
same,outcome,[6],inactive
same,outcome,[7],inactive
same,outcome,[8],inactive
same,outcome,[9],inactive
same,outcome,[10],inactive
same,outcome,[11],inactive
same,outcome,[12],inactive
same,outcome,[13],inactive
same,outcome,[14],inactive
same,potentiation,[15],49.8% (active)
same,outcome,[16],inactive
same,outcome,[17],inactive
CC(C)(C)n1nnnc1C(c1ccc(Cl)cc1)N(Cc1cccnc1)Cc1ccco1 (stereo unspecified),outcome,[1],inactive
same,outcome,[2],inactive
same,outcome,[3],inactive
same,outcome,[4],inactive
same,outcome,[5],inactive
same,outcome,[6],inactive
same,outcome,[7],inactive
same,outcome,[8],inactive
same,outcome,[9],inactive
same,outcome,[10],inactive
same,outcome,[11],inactive
same,outcome,[12],inactive
same,outcome,[13],inactive
same,outcome,[14],inactive
same,outcome,[15],inactive
same,outcome,[16],inactive
same,outcome,[17],inactive
